A selection: hits, their analogues and other compounds. The true share with any hit is near 4.1%.
DAX1 inh-1 – DAX1 (NR0B1) inhibitors, primary screen, cell-based, HEK293, Gal4-DAX1, luciferase luminescence; HEK293 Gal4-DAX1 luciferase reporter; inhibition, % at 6.75 µM; 340,000 compounds, 0.99% hits; AID 504766, 2011;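 active = inhibition above the mean over all tested compounds plus 3 SD, cut at about 4.2% in these data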;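 note: inhibition shows as a rise in luminescence from relieved DAX1 repression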
Target sequence (P51843 207-470 limits assumed): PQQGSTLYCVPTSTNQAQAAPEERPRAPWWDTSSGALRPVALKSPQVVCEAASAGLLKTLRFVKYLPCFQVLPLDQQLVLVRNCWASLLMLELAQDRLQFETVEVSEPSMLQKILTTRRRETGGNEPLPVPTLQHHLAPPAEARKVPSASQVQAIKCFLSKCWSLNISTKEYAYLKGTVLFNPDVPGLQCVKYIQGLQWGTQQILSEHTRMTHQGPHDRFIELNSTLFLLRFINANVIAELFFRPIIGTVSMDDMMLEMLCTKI
DAX1 inh-2 – DAX1 (NR0B1) inhibitors on StAR promoter, primary screen, cell-based, luminescence, SF-1 (NR5A1), full-length DAX-1 | HEK293T StAR-luciferase reporter, SF-1/DAX-1 repression relief | inhibition, % at 6.8 µM | 370,000 compounds, 1.1% hits | AID 652010, 2013;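 active = inhibition above the mean over all tested compounds plus 3 SD, cut at about 3.6% in these data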;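 note: higher inhibition means more luminescence from relief of DAX-1 repression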
hgDAF12 agonist – H. glycines DAF-12 receptor agonists, primary screen, cell-based, luminescence, HEK293, GAL4 fusion, UAS-luciferase. Nuclear hormone receptor DAF-12 (Heterodera glycines), GAL4 fusion. HEK293 GAL4-hgDAF12 UAS-luciferase reporter, agonist luminescence; normalized to butyrate control. 370,000 compounds, 1.8% hits. activation, % at 6.8 µM;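 active = activation above a cutoff set at the mean of all screened compounds plus 3 SD, cut at about 10% in these data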
ssDAF-12 act – S. stercoralis DAF-12 nuclear receptor activators, primary screen, cell-based, luminescence, HEK293, GRIP1 co-expression, lit1-tk-luc; 370,000 compounds, 1% hits; Nuclear hormone receptor DAF-12 (Strongyloides stercoralis); activation, % at 6.8 µM; HEK293 ssDAF-12/GRIP1 lit1-tk-luc reporter; % of 3 µM dafachronic acid response;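 active = activation above the mean over all tested compounds plus 3 SD, cut at about 0.9% in these data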
hcDAF12 agonist – H. contortus DAF-12 nuclear receptor activators, primary screen, cell-based, luminescence, HEK293, lit1-tk-luc reporter | 370,000 compounds, 1.4% hits | AID 652067, 2013 | HEK293 hcDAF-12 lit1-tk-luc reporter; 0% DMSO, 100% Δ7-dafachronic acid | activation, % at 6.8 µM;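 active = activation above the mean of all tested compounds plus 3 SD, cut at about 5.5% in these data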
LXRb hcDAF ctr – LXR agonists, Gal4 luciferase reporter, confirmation, counter-screen for hcDAF-12 agonist project, cell-based, luminescence, HEK293, H. contortus campaign | shares compounds with hcDAF12 agonist | HEK293 Gal4-LXR tk-luc reporter, 24 h; normalized: DMSO 0%, positive control 100% | activation, % at 6.8 µM | 3,400 tested, under 10 active;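 active = mean percent activation of the reporter above a cutoff set as the average over tested compounds plus their standard deviation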
hcDAF12 conf – H. contortus DAF-12 receptor agonists, confirmation, cell-based, luminescence, HEK293, lit1-tk-luc, triplicate; shares compounds with hcDAF12 agonist; HEK293 hcDAF-12 lit1-tk-luc reporter; % of Δ7-dafachronic acid response; activation, % at 6.8 µM; 3,400 compounds, 61% hits; AID 743032, 2013;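 active = mean activation across triplicate tests above the threshold derived from the earlier primary screen, cut at about 5.5% in these data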
Large screens that a line does not name were inactive (follow-up assays come after a bar, where shown).

CCCCc1ccc(-c2nc(-c3ccncc3)no2)cc1	none
Cc1cc(C)c2c(N)c3cccc(C)c3nc2n1	ssDAF-12 act 1.7, hcDAF12 agonist 10 | LXRb hcDAF ctr inactive | hcDAF12 conf 31
O=C(NNC(=S)NC(=O)c1ccccc1[N+](=O)[O-])c1ccccc1Cl	hcDAF12 agonist 7.2 | LXRb hcDAF ctr inactive | hcDAF12 conf inactive
CC(OC(=O)CNC(=O)c1ccco1)C(=O)N(C)c1ccccc1 (stereo not given)	none
CC(C)CCNC(=O)CCC(=O)NNc1nc2ccccc2c2nc(-c3ccccc3)nn12	hcDAF12 agonist 6.8 | LXRb hcDAF ctr inactive | hcDAF12 conf inactive
O=C(CSC(=S)N1CCCCC1)c1ccccc1	none
Cc1ccccc1CN1CCCCC(NC(=O)Nc2cccc(F)c2)C1=O (stereo not given)	none (no result: DAX1 inh-1)
N/C(=N\c1nc2ccccc2o1)NC(=O)/C=C/c1ccccc1	none
CCc1ccc(C(=O)Cn2ccsc2=N)cc1	hgDAF12 agonist 20.1, ssDAF-12 act 2.1, hcDAF12 agonist 18.9 | LXRb hcDAF ctr inactive | hcDAF12 conf 12.2
CC1Cn2c(nnc2-c2ccc(F)cc2)S1 (stereo not given)	ssDAF-12 act 1.0, hcDAF12 agonist 6.9 | LXRb hcDAF ctr inactive | hcDAF12 conf inactive
CCn1ncc(Br)c1C(=O)Nc1ccc(C(C)C)cc1	hcDAF12 agonist 7.8 | LXRb hcDAF ctr inactive | hcDAF12 conf inactive
COc1ccc2c(C(=O)CN3CCSCC3)c[nH]c2c1	hcDAF12 agonist 6.6 | LXRb hcDAF ctr inactive | hcDAF12 conf inactive
Cc1nc2c(-c3ccccc3)cnn2c(N2CCOCC2)c1C	hgDAF12 agonist 12.8, hcDAF12 agonist 12.4 | LXRb hcDAF ctr inactive | hcDAF12 conf 9.0
COC(=O)c1[nH]c2ccccc2c1NC(=O)Oc1ccccc1	hcDAF12 agonist 8.4 | LXRb hcDAF ctr inactive | hcDAF12 conf 7.4
Cc1ccc(Nc2nc(-c3cccnc3)cs2)cc1C	DAX1 inh-1 4.3, hgDAF12 agonist 19.1, ssDAF-12 act 3.8, hcDAF12 agonist 19.6 | LXRb hcDAF ctr inactive | hcDAF12 conf 18.7
COc1ccccc1Nc1ncc(-c2cccs2)s1	ssDAF-12 act 1.3, hcDAF12 agonist 11 | LXRb hcDAF ctr inactive | hcDAF12 conf 15
O=C(c1ccncc1F)N1CCC(n2nnc3ncccc32)CC1	none (no result: DAX1 inh-1)
Cc1ccc(NC(=O)c2noc3c2CCCCC3)cc1	hgDAF12 agonist 11.5, ssDAF-12 act 1.2, hcDAF12 agonist 10.3 | LXRb hcDAF ctr inactive | hcDAF12 conf 8.2
COC(=O)[C@]12C[C@H](CC(=O)N3CCCCC3)C(=O)N(Cc3ccco3)C1=C[C@H](C1CCCC1)O[C@@H]2C	none (no result: DAX1 inh-1)
O=C(O)C(=O)/C(=C\c1cccc(Cl)c1)c1ccc2ccccc2n1	DAX1 inh-2 3.8, hgDAF12 agonist 11.2, ssDAF-12 act 2.1, hcDAF12 agonist 13.6 | LXRb hcDAF ctr inactive | hcDAF12 conf 8.6
O=C(Nc1ccccc1N1CCCCC1)c1ncoc1-c1cccc(F)c1	hcDAF12 agonist 7.0 | LXRb hcDAF ctr inactive | hcDAF12 conf inactive
COc1ccc(-c2cc3ccccc3oc2=O)cc1NC(=O)c1ccc(Br)o1	none
Cc1cc(/C=C2\Cc3ccccc3C2=O)c(C)n1-c1ccccc1	hcDAF12 agonist 9.0 | LXRb hcDAF ctr inactive | hcDAF12 conf inactive
O=C(Nc1cccc2cccnc12)c1ccc2c(c1)OCCO2	hcDAF12 agonist 8.7 | LXRb hcDAF ctr inactive | hcDAF12 conf 5.7
NC(=O)N/N=C/c1cn(-c2ccccc2)nc1-c1cccs1	none
COC(=O)[C@]12C[C@H](CC(=O)NCC3CCCCC3)C(=O)N(Cc3ccc(Cl)cc3Cl)C1=C[C@H](C(C)C)O[C@@H]2C1CC1	none (no result: DAX1 inh-1)
CCN(CC)CC(=O)Nc1ccc([N+](=O)[O-])cc1	none
Cc1noc(C(=O)Nc2cc(Cl)ccc2O)c1Cl	hcDAF12 agonist 7.4 | LXRb hcDAF ctr inactive | hcDAF12 conf inactive
Nc1ccc(N=Nc2ccc(O)cc2)c(N)n1	none
CCCCNC(=O)CN1C(=O)NC2(CCOc3ccccc32)C1=O (stereo not given)	none
CC(=O)c1cc2c(cc1NS(=O)(=O)c1ccccc1)OCO2	none
COc1cc(=O)[nH]c(SC(C)C(=O)Nc2ccc3ccccc3c2)n1 (stereo not given)	none
O=C1CC(c2cccs2)Sc2nc3ccccc3n21 (stereo not given)	ssDAF-12 act 1.6, hcDAF12 agonist 7.5 | LXRb hcDAF ctr inactive | hcDAF12 conf 7.4
O=C1Nc2c(Cl)cc(Cl)cc2C12Nc1ccccc1S2 (stereo not given)	none (no result: DAX1 inh-1)
Cc1ccc(-c2nc(C=Nc3ccccc3)c(O)o2)cc1	none
Clc1ccc(/C=N/NC2=Nc3cccc4cccc2c34)cc1	hcDAF12 agonist 6.7 | LXRb hcDAF ctr inactive | hcDAF12 conf 10.1
O=C(NCc1c(F)cccc1F)C1CCCN(c2ncccn2)C1 (stereo not given)	none (no result: DAX1 inh-1)
CCC(C)NS(=O)(=O)c1ccc(-c2csnn2)s1 (stereo not given)	none
CC(=O)N=c1sc2c3ccccc3ccc2n1C	hcDAF12 agonist 7.5 | LXRb hcDAF ctr inactive | hcDAF12 conf inactive
c1ccc(-c2ccc(-c3ccccn3)s2)nc1	DAX1 inh-1 4.7, hgDAF12 agonist 13.5, ssDAF-12 act 3.8, hcDAF12 agonist 15.0 | LXRb hcDAF ctr inactive | hcDAF12 conf 13.4
O=C(Nc1ccc2c(c1)OCO2)C1CC(=O)N(c2ccc(F)cc2)C1 (stereo not given)	none
CC(C)CSc1nnc2c3ccccc3n(C)c2n1	DAX1 inh-1 10.1, ssDAF-12 act 1.6, hcDAF12 agonist 13.9 | LXRb hcDAF ctr inactive | hcDAF12 conf 11.4
Cc1cccnc1NC(=O)c1cccc(S(=O)(=O)N2CCCC2)c1	hcDAF12 agonist 7.0 | LXRb hcDAF ctr inactive | hcDAF12 conf inactive
O=C(COC(=O)c1c[nH]c(=O)[nH]c1=O)Nc1ccccc1F	none
O=C(CN1C(=O)C2CC=CCC2C1=O)Nc1ccccc1N1CCCC1 (stereo not given)	none
CC(C)c1[nH]nc2c1C(c1ccc(Br)cc1)NC2=O (stereo not given)	none (no result: DAX1 inh-1)
COC(=O)c1ccc(N=NNc2ccc(C(=O)OC)cc2)cc1	hcDAF12 agonist 10.2 | LXRb hcDAF ctr inactive | hcDAF12 conf 12.3

Screening results as filed in PubChem.
